Results taken from PubChem BioAssay (EPA / NIEHS).
Where “and” joins values, the source holds several entries; their conditions need not be identical. Equal entries are not always repeated. Records with an inconclusive call do not appear. Some compounds were tested as several samples or in several runs, with calls that do not always agree. Calls of active or inactive are those of the source. The calls were made as follows, unless noted: active = hit-call score of the fitted dose curve at least 0.9, where 1 is the maximum; inactive = score below 0.9.

What was measured:
[1] = target: Glucocorticoid receptor (Homo sapiens) (UniProt P04150); test: ATG_GR_TRANS: Attagene TRANS-FACTORIAL HepG2 Assay for human Glucocorticoid Receptor (GR) (AID 2282978; active = hit-call score of the fitted dose curve at least 0.9, where 1 is the maximum;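 also: activators score as hits since higher reporter transcript over DMSO is fitted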); conditions: HepG2 Attagene TRANS GR reporter, mRNA transcription
Chain of Glucocorticoid receptor (Homo sapiens) (P04150 whole entry, looked up, the tested form may be a part): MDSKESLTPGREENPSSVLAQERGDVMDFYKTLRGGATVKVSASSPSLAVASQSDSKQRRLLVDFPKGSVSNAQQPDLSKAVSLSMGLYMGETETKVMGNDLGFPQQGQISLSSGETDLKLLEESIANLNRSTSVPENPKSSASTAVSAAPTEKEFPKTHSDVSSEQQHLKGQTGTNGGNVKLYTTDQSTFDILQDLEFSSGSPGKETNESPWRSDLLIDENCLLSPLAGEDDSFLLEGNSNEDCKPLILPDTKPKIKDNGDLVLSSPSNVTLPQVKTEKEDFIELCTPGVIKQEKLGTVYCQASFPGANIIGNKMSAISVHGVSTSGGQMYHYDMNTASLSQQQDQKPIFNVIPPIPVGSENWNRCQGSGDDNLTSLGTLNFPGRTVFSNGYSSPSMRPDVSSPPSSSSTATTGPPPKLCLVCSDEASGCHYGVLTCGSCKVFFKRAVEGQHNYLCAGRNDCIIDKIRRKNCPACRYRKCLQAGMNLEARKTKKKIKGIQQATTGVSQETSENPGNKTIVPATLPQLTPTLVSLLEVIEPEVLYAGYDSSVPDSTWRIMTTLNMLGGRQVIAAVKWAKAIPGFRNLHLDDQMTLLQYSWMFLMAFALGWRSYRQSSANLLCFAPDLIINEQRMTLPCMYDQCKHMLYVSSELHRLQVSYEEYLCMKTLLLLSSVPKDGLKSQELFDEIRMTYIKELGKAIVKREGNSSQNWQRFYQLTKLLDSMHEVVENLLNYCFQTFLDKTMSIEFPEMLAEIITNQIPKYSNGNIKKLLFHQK
Method in brief: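 Transiently transfected HepG2 cells express chimeric NR-GAL4 proteins acting on GAL4-UAS reporter units. Compounds are applied for 24 h. mRNA induction over DMSO is measured by capillary electrophoresis.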

[2] = target: Bile acid receptor (Homo sapiens) (UniProt Q96RI1); test: ATG_FXR_TRANS: Attagene TRANS-FACTORIAL HepG2 Assay for Farnesoid X Receptor (FXR) (AID 2282979; active = hit-call score of the fitted dose curve at least 0.9, where 1 is the maximum;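 also: hits raise reporter mRNA above DMSO so AC50 marks FXR activation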); conditions: HepG2 Attagene TRANS FXR-GAL4 reporter transcription
Chain of Bile acid receptor (Homo sapiens) (Q96RI1 whole entry, looked up, the tested form may be a part): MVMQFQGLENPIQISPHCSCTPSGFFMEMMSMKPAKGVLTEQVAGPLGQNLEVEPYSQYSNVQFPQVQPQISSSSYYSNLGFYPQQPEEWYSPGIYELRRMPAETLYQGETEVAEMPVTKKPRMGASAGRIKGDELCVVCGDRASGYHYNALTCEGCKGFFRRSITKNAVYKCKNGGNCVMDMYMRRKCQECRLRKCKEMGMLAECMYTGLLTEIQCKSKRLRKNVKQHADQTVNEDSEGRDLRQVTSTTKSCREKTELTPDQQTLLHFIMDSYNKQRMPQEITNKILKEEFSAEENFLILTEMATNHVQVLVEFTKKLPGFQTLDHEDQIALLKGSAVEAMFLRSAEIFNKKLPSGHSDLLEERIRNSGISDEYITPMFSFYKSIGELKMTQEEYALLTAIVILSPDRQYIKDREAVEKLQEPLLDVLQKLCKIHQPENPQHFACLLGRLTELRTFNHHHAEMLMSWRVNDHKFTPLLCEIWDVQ
Method in brief: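 After 24 h chemical treatment of transfected HepG2 cells, GAL4-UAS reporter transcripts driven by an exogenous FXR-GAL4 fusion were measured by RT-PCR and capillary electrophoresis. Increases over DMSO were fitted.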

[3] = target: Oxysterols receptor LXR-alpha (Homo sapiens) (UniProt Q13133); test: ATG_LXRa_TRANS: Attagene TRANS-FACTORIAL HepG2 Assay for human Liver X Receptor alpha (LXRa) (AID 2282980; active = hit-call score of the fitted dose curve at least 0.9, where 1 is the maximum); conditions: HepG2 Attagene TRANS reporter, LXRa transactivation
Chain of Oxysterols receptor LXR-alpha (Homo sapiens) (Q13133 whole entry, looked up, the tested form may be a part): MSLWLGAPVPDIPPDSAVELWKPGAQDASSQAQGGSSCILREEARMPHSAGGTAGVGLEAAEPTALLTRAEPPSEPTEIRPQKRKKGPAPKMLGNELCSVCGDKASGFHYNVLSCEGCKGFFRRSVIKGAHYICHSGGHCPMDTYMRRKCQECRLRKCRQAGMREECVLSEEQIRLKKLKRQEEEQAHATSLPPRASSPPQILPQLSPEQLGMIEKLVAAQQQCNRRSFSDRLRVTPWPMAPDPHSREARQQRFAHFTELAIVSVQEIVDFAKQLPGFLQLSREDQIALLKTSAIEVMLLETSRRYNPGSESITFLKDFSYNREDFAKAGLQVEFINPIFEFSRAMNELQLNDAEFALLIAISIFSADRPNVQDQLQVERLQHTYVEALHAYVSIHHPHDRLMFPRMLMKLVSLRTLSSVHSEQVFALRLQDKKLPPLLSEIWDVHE
Method in brief: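 In this multiplexed TRANS system, compounds act on HepG2 cells carrying GAL4-UAS reporter units and a receptor-GAL4 fusion for 24 h. Induced reporter RNA is amplified, fluorescently labelled and sized by capillary electrophoresis, with DMSO as baseline.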

[4] = target: Oxysterols receptor LXR-beta (Homo sapiens) (UniProt P55055); test: ATG_LXRb_TRANS: Attagene TRANS-FACTORIAL HepG2 Assay for human Liver X Receptor beta (LXRb) (AID 2282981; active = hit-call score of the fitted dose curve at least 0.9, where 1 is the maximum); conditions: HepG2 Attagene TRANS GAL4-LXRb reporter, mRNA
Chain of Oxysterols receptor LXR-beta (Homo sapiens) (P55055 whole entry, looked up, the tested form may be a part): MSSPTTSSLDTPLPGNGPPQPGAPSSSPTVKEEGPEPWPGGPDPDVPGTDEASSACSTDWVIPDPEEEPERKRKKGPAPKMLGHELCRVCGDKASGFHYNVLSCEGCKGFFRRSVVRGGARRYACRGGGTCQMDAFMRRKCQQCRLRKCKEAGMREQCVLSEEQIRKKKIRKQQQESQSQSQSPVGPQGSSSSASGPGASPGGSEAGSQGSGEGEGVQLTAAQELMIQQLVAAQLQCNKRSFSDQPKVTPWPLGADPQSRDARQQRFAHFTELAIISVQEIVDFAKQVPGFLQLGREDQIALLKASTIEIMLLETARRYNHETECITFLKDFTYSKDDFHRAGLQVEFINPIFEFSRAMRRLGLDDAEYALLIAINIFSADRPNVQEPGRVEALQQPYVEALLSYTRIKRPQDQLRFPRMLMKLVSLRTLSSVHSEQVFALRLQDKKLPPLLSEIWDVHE
Method in brief: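 After 24 h chemical treatment of transfected HepG2 cells carrying exogenous NR-Gal4 chimeras, reporter mRNA was quantified by fluorescent RT-PCR and capillary electrophoresis; activity taken as increase over DMSO controls.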

[5] = ATG_M_32_TRANS: Attagene TRANS-FACTORIAL HepG2 Assay for M32 Transcription Factor (Internal Marker) (AID 2282984; active = hit-call score of the fitted dose curve at least 0.9, where 1 is the maximum;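 also: transcript level of a background control reporter unit measured by RT-PCR and capillary electrophoresis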); conditions: HepG2 Attagene TRANS M32 internal marker reporter
Method in brief: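 Internal background reporter in transfected HepG2: after 24 h chemical exposure, RNA reverse-transcribed, reporter cDNA amplified, fluorescently labelled and HpaI-cut, then sized by capillary electrophoresis. Gain of signal fitted against DMSO control.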

[6] = target: Transcriptional activator Myb (Homo sapiens) (UniProt P10242); test: ATG_Myb_CIS: Attagene CIS-FACTORIAL HepG2 Assay for human Myeloblastosis (Myb) Proto-Oncogene Transcription Factor (AID 2282986); conditions: HepG2 Attagene CIS-FACTORIAL Myb reporter transcription; actives raise or lower the signal
Chain of Transcriptional activator Myb (Homo sapiens) (P10242 whole entry, looked up): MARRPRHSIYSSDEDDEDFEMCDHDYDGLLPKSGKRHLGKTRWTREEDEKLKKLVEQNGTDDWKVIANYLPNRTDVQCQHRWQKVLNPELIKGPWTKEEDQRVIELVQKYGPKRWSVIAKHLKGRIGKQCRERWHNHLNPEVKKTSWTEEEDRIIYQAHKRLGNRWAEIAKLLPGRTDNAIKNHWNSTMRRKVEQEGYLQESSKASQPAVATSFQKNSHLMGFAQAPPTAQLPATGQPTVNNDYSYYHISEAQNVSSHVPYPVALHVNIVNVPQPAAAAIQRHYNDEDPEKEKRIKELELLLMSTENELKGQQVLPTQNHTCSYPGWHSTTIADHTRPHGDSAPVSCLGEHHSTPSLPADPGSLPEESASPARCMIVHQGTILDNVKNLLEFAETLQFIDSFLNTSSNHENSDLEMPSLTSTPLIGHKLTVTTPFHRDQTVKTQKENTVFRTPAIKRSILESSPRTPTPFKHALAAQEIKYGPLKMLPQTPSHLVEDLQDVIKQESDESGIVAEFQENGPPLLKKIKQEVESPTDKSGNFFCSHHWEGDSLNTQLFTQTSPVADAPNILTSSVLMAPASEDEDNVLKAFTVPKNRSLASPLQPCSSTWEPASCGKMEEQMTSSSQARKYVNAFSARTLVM
Method in brief: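 Using HepG2 liver cells bearing transiently transfected cis-promoter reporter constructs, the assay measures induction or loss of reporter mRNA after 24 hours of dosing. Detection used fluorescently labeled RT-PCR products separated by capillary electrophoresis.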

[7] = target: Nuclear respiratory factor 1 (Homo sapiens) (UniProt Q16656); test: ATG_NRF1_CIS: Attagene CIS-FACTORIAL HepG2 Assay for human Nuclear Respiratory Factor 1 (NRF1) Orphan Gene (AID 2282987); conditions: HepG2 NRF1 cis-element reporter, Attagene multiplex; actives raise or lower the signal
Chain of Nuclear respiratory factor 1 (Homo sapiens) (Q16656 whole entry, looked up): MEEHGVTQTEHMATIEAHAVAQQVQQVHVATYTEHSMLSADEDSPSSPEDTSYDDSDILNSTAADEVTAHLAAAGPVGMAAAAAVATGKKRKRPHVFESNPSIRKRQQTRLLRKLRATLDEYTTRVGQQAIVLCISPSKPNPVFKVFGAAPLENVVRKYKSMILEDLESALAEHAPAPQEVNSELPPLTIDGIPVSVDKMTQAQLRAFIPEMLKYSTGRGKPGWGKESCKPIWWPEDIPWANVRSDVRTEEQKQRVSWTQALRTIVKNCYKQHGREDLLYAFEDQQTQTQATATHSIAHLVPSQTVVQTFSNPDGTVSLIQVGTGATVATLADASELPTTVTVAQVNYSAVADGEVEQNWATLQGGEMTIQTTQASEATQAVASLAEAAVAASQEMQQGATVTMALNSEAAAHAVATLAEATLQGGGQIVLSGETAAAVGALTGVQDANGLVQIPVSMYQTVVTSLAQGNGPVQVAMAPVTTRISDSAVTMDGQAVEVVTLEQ
Method in brief: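 Reporter mRNA induction or loss in HepG2 cells after 24 h dosing; cis-regulated reporter constructs report endogenous transcription-factor activity. Quantified by RT-PCR/capillary electrophoresis fluorescence, DMSO-referenced.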

[8] = ATG_NFI_CIS: Attagene CIS-FACTORIAL HepG2 Assay for human Nuclear Factor I (NFI) (AID 2282989); conditions: HepG2 cis-regulatory reporter, NFI response element transcription; actives raise or lower the signal
Method in brief: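 Transient MRTU transfection of HepG2 → 24 h chemical dosing → total RNA, oligo(dT) RT → PCR, 6-FAM primer extension, HpaI cut → capillary electrophoresis. Endpoint fitted bidirectionally relative to DMSO.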

[9] = target: Myc proto-oncogene protein (Homo sapiens) (UniProt P01106); test: ATG_Myc_CIS: Attagene CIS-FACTORIAL HepG2 Assay for human Myelocytomatosis (Myc) Proto-Oncogene Transcription Factor (AID 2282990); conditions: HepG2, Attagene cis-reporter transcription factor activity; actives raise or lower the signal
Method in brief: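 After 24 h chemical treatment of HepG2 cells carrying multiplexed cis-regulated reporter constructs, reporter transcripts quantified by RT-PCR and capillary electrophoresis of fluorescent fragments. Gain or loss fitted against DMSO baseline.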

[10] = ATG_NF_kB_CIS: Attagene CIS-FACTORIAL HepG2 Assay for human Nuclear Factor Kappa B (NF-kB) (AID 2282991); conditions: HepG2 Attagene cis-factorial NF-kB reporter mRNA; actives raise or lower the signal
Method in brief: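 DMSO served as negative control and baseline for bidirectional curve fitting. Transiently transfected HepG2 cells were dosed for 24 h, then reporter transcripts were measured by RT-PCR with capillary electrophoresis detection.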

[11] = ATG_NRF2_ARE_CIS: Attagene CIS-FACTORIAL HepG2 Assay for human Nuclear Factor Erythroid 2 Related Factor 2 (NFR2) response to Antioxidant Response Elements (ARE) (AID 2282992); conditions: HepG2 Attagene ARE/NRF2 reporter, transcription factor activity; actives raise or lower the signal;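 as to AC50: reporter mRNA level measured by RT-PCR and capillary electrophoresis fluorescence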
Method in brief: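 Endogenous transcription factor activity in human liver HepG2 cells is tracked via a cis-element-driven reporter within a multiplexed set. mRNA induction is read by RT-PCR and capillary electrophoresis after 24 h, with DMSO as baseline.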

[12] = ATG_Oct_MLP_CIS: Attagene CIS-FACTORIAL HepG2 Assay for human Octamer-Binding Transcription Factor (Oct) (AID 2282993); conditions: HepG2 Attagene cis-factorial Oct reporter, mRNA; actives raise or lower the signal
Method in brief: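 Transient MRTU transfection of HepG2 → 24 h compound treatment → RNA isolation, reverse transcription, PCR → 6-FAM primer extension, HpaI digest → capillary electrophoresis. Activity fitted both directions against DMSO.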

[13] = target: Cellular tumor antigen p53 (Homo sapiens) (UniProt P04637); test: ATG_p53_CIS: Attagene CIS-FACTORIAL HepG2 Assay for human p53 Transcription Factor (AID 2282994); conditions: HepG2 p53 cis-element reporter, Attagene mRNA; actives raise or lower the signal
Chain of Cellular tumor antigen p53 (Homo sapiens) (P04637 whole entry, looked up, the tested form may be a part): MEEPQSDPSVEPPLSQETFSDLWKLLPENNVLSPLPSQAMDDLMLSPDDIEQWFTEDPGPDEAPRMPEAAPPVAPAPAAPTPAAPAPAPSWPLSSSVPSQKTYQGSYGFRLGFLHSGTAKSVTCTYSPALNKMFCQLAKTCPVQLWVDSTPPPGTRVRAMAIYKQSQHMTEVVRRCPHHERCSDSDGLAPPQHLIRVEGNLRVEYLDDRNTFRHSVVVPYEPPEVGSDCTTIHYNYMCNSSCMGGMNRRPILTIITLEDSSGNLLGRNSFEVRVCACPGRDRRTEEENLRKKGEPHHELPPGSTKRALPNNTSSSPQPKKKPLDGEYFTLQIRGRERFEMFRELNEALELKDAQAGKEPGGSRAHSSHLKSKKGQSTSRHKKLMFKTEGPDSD
Method in brief: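 Steps: transfect HepG2 with multiplexed cis reporter constructs; dose chemicals 24 h; extract RNA, reverse-transcribe, PCR-amplify reporter sequences; FAM-label, HpaI-digest, resolve fragments by CE. Activity fitted both directions relative to DMSO.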

[14] = BSK_3C_TissueFactor: BioMAP Diversity Plus: 3C Assay for Tissue Factor Biomarker Activity (AID 2282997); conditions: BioMAP 3C HUVEC, tissue factor biomarker readout; actives raise or lower the signal
Method in brief: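 In this endothelial system, HUVEC are treated for 24 h and Tissue Factor is assessed by ELISA, normalised to DMSO.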

[15] = BSK_3C_uPAR: BioMAP Diversity Plus: 3C Assay for Urokinase-type plasminogen activator receptor (uPAR) Biomarker Activity (AID 2282998); conditions: BioMAP 3C HUVEC, uPAR biomarker ELISA; actives raise or lower the signal
Method in brief: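 ELISA readout of uPAR on human vascular endothelium (umbilical vein primary cells), taken 24 h after chemical dosing. Increases and decreases are both fitted relative to DMSO vehicle.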

[16] = BSK_3C_VCAM1: BioMAP Diversity Plus: 3C Assay for Vascular cell adhesion molecule 1 (VCAM1) Biomarker Activity (AID 2282999); conditions: BioMAP 3C HUVEC, VCAM1 ELISA, cytokine-stimulated; actives raise or lower the signal
Method in brief: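 Activity fitted in both directions relative to DMSO, with ELISA measurement of the surface marker on primary HUVEC (3C) at 24 h post-treatment; parallel SRB staining (0.1% SRB, TCA-fixed, 560 nm) flagged overt cytotoxicity.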

[17] = BSK_4H_Eotaxin3: BioMAP Diversity Plus: 4H Assay for Eotaxin 3 Biomarker Activity (AID 2283000); conditions: primary human endothelial cells (HUVEC); actives raise or lower the signal
Method in brief: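 ELISA quantitation of CCL26 (Eotaxin-3) protein from chemically dosed human vascular endothelial cells at 24 h; increases and decreases both scored relative to DMSO-treated baseline.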

[18] = target: Hepatocyte nuclear factor 4-alpha (Homo sapiens) (UniProt P41235); test: ATG_HNF4a_TRANS: Attagene TRANS-FACTORIAL HepG2 Assay for human Hepatocyte Nuclear Factor 4 alpha (HNF4a) (AID 2282982; active = hit-call score of the fitted dose curve at least 0.9, where 1 is the maximum); conditions: HepG2 HNF4a transactivation reporter, mRNA readout
Chain of Hepatocyte nuclear factor 4-alpha (Homo sapiens) (P41235 whole entry, looked up, the tested form may be a part): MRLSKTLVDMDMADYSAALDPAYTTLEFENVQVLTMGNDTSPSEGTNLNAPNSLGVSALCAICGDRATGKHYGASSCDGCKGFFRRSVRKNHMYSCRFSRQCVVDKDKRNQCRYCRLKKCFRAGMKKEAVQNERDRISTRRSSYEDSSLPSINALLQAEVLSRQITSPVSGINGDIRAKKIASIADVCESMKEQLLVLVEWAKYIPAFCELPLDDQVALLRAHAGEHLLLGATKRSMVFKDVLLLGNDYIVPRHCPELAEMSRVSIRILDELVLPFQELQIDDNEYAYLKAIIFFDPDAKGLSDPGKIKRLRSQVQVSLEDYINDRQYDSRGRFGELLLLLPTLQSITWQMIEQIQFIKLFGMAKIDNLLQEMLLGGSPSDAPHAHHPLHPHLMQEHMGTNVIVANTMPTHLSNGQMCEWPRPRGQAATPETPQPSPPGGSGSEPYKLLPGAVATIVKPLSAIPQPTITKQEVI
Method in brief: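 Activity of an exogenous HNF4a–Gal4 fusion scored as induced GAL4-UAS reporter transcripts after 24 h chemical exposure of transfected human HepG2 cells. Read-out via RT-PCR with 6-FAM labelling and capillary electrophoresis; rise over DMSO baseline.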

[19] = ATG_M_06_TRANS: Attagene TRANS-FACTORIAL HepG2 Assay for M06 Transcription Factor (Internal Marker) (AID 2282983; active = hit-call score of the fitted dose curve at least 0.9, where 1 is the maximum;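 also: reporter transcript level by RT-PCR then capillary electrophoresis fluorescence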); conditions: HepG2 Attagene TRANS M06 internal marker reporter
Method in brief: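 Multi-reporter-transfected HepG2, 24 h treatment; reporter transcripts quantified via RT-PCR, primer-extension labelling and CE. DMSO-normalized gain-of-signal fit.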

[20] = target: Nuclear receptor subfamily 4 group A member 2 (Homo sapiens) (UniProt P43354); test: ATG_NURR1_TRANS: Attagene TRANS-FACTORIAL HepG2 Assay for human Nuclear Receptor Related Protein 1 (NURR1) (AID 2282985; active = hit-call score of the fitted dose curve at least 0.9, where 1 is the maximum); conditions: HepG2 Attagene TRANS reporter, mRNA readout
Chain of Nuclear receptor subfamily 4 group A member 2 (Homo sapiens) (P43354 whole entry, looked up, the tested form may be a part): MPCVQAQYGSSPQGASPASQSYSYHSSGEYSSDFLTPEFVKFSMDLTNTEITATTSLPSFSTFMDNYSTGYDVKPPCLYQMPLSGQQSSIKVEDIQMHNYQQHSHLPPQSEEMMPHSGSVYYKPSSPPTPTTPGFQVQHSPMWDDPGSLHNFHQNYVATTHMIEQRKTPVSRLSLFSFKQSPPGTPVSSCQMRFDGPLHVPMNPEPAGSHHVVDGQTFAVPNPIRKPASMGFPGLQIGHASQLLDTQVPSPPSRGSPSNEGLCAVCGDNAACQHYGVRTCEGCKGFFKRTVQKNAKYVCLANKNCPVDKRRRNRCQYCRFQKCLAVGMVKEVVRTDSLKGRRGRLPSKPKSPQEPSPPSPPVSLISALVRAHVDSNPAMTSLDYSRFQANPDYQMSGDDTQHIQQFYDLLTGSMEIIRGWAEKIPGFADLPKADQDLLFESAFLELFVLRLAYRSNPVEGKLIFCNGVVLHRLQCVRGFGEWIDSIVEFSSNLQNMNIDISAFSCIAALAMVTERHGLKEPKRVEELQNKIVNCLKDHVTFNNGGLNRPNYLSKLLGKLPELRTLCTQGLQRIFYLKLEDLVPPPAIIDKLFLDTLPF
Method in brief: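 Reporter transcript induction, measured by RT-PCR with fluorescent labelling, HpaI digestion and capillary electrophoresis, after 24 hr dosing of human HepG2 cells transiently expressing an exogenous NR-Gal4 fusion with GAL4-UAS-driven reporters; DMSO as baseline.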

Measured: AC50

COC(=O)c1ccccc1C(=O)OC
not listed: [18] | [19] | [20]
inactive: all other assays above

COc1ccc(C(c2ccc(OC)cc2)C(Cl)(Cl)Cl)cc1
inactive: [1] | [2] | [3] | [4] | [18] | [19] | [5] | [20] | [6] | [7] | [9] | [10] | [11] | [12] | [13] | [14] | [17]
active: [2] 26.5 µM | [12] 37.6 µM | [15] 30.1 µM | [16] 31.3 µM

C=CCC1=C(C)[C@@H](OC(=O)[C@@H]2[C@@H](C=C(C)C)C2(C)C)CC1=O
active: [11] 2.64 µM | [12] 9.45 µM | [14] 18.8 µM | [15] 36.6 µM | [16] 30.3 µM | [17] 32.1 µM
not listed: [2] | [3] | [5] | [8] | [20]
inactive: all other assays above

Cc1ccc(-c2c(Cl)nc(C#N)n2S(=O)(=O)N(C)C)cc1
active: [11] 6.65 µM | [12] 11.9 µM | [14] 27.3 µM | [15] 23.9 µM | [16] 34.3 µM | [17] 15.8 µM
not listed: [2] | [5] | [18] | [20]
inactive: all other assays above

CC(Oc1ccc(Cl)cc1Cl)C(=O)O (stereo unspecified)
not listed: [2] | [3] | [5] | [8] | [19] | [20]
inactive: all other assays above

CCCCNC(=O)n1c(NC(=O)OC)nc2ccccc21
active: [15] 6.89 µM
not listed: [2] | [5] | [8] | [20]
inactive: all other assays above

CCOc1cc(Oc2ccc(C(F)(F)F)cc2Cl)ccc1[N+](=O)[O-]
inactive: [19] | [6] | [7] | [10] | [13] | [14] | [15] | [16] | [17]
active: [9] 30.3 µM | [11] 13.7 µM | [12] 13.7 µM

COP(N)(=O)SC (stereo unspecified)
not listed: [1] | [2] | [4] | [8]
inactive: all other assays above

COP(=S)(OC)Oc1nc(Cl)c(Cl)cc1Cl
active: [11] 26.2 µM
not listed: [1] | [2] | [3] | [5] | [8] | [10] | [18]
inactive: all other assays above

CCNc1nc(Cl)nc(NCC)n1
not listed: [2] | [8] | [10] | [18] | [20]
inactive: all other assays above

CC1=C(C(=O)Nc2ccccc2)SCCO1
active: [11] 16.6 µM
not listed: [1] | [3] | [10] | [18] | [20]
inactive: all other assays above

CCc1nn(C)c(C(=O)NCc2ccc(C(C)(C)C)cc2)c1Cl
inactive: [1] | [18] | [19] | [6] | [7] | [9]
active: [3] 0.258 µM | [4] 0.343 µM | [10] 0.709 µM | [11] 0.214 µM | [12] 0.397 µM | [13] 1.9 µM | [14] 20 µM | [15] 26.7 µM | [16] 31.8 µM | [17] 27.1 µM

N#Cc1nn(-c2c(Cl)cc(C(F)(F)F)cc2Cl)c(N)c1S(=O)C(F)(F)F (stereo unspecified)
active: [3] 18.5 µM | [4] 11.7 µM | [11] 5.51 µM | [12] 10.2 µM | [15] 22 µM | [17] 20 µM
inactive: [2] | [3] | [4] | [18] | [19] | [5] | [6] | [7] | [8] | [9] | [11] | [12] | [13] | [14] | [16]
